{
  "source": "the supplement of paper PMC11417369",
  "note": "± gives the standard deviation of the averaged measurements. Whole data set: some 25,000 sequences, median “ln(normalized median fluorescence intensity)” near 8.6, cut for the highest 2% near 10. Only a selection was taken, and the highest values are over-represented in it overall.",
  "data": [
    {"test_system": "PfAP2-EXP AP2 domain (GST-tagged)", "experiment": "gcPBM binding intensity (ln(normalized median fluorescence intensity)); higher = stronger DNA binding", "in_short": "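After 1 h on an Agilent 4 × 180k array of primer-extended double-stranded 36-bp intergenic genomic probes and negative controls, bound GST-tagged P. falciparum DNA-binding domains were detected with Alexa488 anti-GST antibody and scanned at 488 nm. The domains had been expressed in E. coli, and binding took place in 1× PBS with 1% milk, 0.2 mg/ml BSA, 0.5% salmon testes DNA and 0.03% Triton X-100. Binding intensity is the highest Masliner-normalised natural-log median intensity across replicate spots of either probe orientation.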", "values": [
      {"sequence": "TATTTATATTTATACACACACACAAAAAAAAAAAAA [CACACA_site6817]", "gcPBM binding intensity (ln)": "8.36 ± 0.57"},
      {"sequence": "AAAAAAAAAAAATACACACACATATATATATATATA [CACACA_site2224]", "gcPBM binding intensity (ln)": "10.2 ± 0.23"},
      {"sequence": "TTGTAATATCTTGTCACACATATATATATATATATA [CACACA_site4937]", "gcPBM binding intensity (ln)": "10.2 ± 0.57"},
      {"sequence": "TATAAAATTTTTAAAAGTACATATTTTACATAATAC [XGTACX_site2193]", "gcPBM binding intensity (ln)": "8.38 ± 0.26"},
      {"sequence": "TTGTTTAACTTGTTAAATATAATGTATCTGTGGATA [GTGCAC_negctrl_site108]", "gcPBM binding intensity (ln)": "8.12 ± 0.4"},
      {"sequence": "TATATATATATAGATGCATGCAATTACATATAACAA [TGCATGCA_site118]", "gcPBM binding intensity (ln)": "10.2 ± 0.23"},
      {"sequence": "GTAATTTTGAGATGATGTACATATTTTTTCCTTGTC [XGTACX_site4103]", "gcPBM binding intensity (ln)": "8.78 ± 0.47"},
      {"sequence": "CATATTTTTTCTTAAACACACACATATATATATATA [CACACA_site8920]", "gcPBM binding intensity (ln)": "10.1 ± 0.41"},
      {"sequence": "TTTGTCATTTTATTATGTACTCAGCATATAGGGGGG [XGTACX_site505]", "gcPBM binding intensity (ln)": "10.7 ± 0.13"},
      {"sequence": "TGATGAAAATTTTTCTGTACAAAAAGTATGAAGGTA [XGTACX_site8901]", "gcPBM binding intensity (ln)": "8.88 ± 0.38"},
      {"sequence": "CAAAATAAAAAATTCACACACATATAAATATAAATA [CACACA_site7065]", "gcPBM binding intensity (ln)": "8.54 ± 0.24"},
      {"sequence": "ACAAAAGGGGAATACACACACATATATATATATATA [CACACA_site2215]", "gcPBM binding intensity (ln)": "10.2 ± 0.52"},
      {"sequence": "AATCTTCTTAATTGTAGTACACAATTTATAAACAAA [XGTACX_site8706]", "gcPBM binding intensity (ln)": "8.61 ± 0.3"},
      {"sequence": "TACATACATAAACACACACACACATATATATATATA [CACACA_site8953]", "gcPBM binding intensity (ln)": "10.1 ± 0.35"},
      {"sequence": "AAAATATAATATAATGCACACATAAAAAAAAAAAAA [CACACA_site7989]", "gcPBM binding intensity (ln)": "8.52 ± 0.49"},
      {"sequence": "ATATATGATGTATTTGTGCACATATATATATTATTA [GTGCAC_site9471]", "gcPBM binding intensity (ln)": "8.75 ± 0.028"},
      {"sequence": "TAAGTTTTGTTCTTTTGTACATATAAGTATAGATCG [XGTACX_site4735]", "gcPBM binding intensity (ln)": "8.48 ± 0.33"},
      {"sequence": "ATTTAAAAAAAAAAAAAAAAAAAAAAAAAAAGAAAA [CACACA_negctrl_site722]", "gcPBM binding intensity (ln)": "8.01 ± 0.43"},
      {"sequence": "TTACGATCATCAATATGTACATATATATATATATAT [XGTACX_site4301]", "gcPBM binding intensity (ln)": "10.2 ± 0.3"},
      {"sequence": "ATAATGTTTTATAATACACACATTATATATATAAAT [CACACA_site6101]", "gcPBM binding intensity (ln)": "8.4 ± 0.37"},
      {"sequence": "AAACAAAATATGGTTCATGAGCAAAAGTTTATTTTG [XGTACX_negctrl_site531]", "gcPBM binding intensity (ln)": "8.69 ± 0.47"},
      {"sequence": "TTTCTAGTTACAAGAGTGCATAATATATAAAAATAA [GTGCAC_site9874]", "gcPBM binding intensity (ln)": 8.85},
      {"sequence": "GTTATAAATGCATATACACACATACGTACATACATA [CACACA_site7655]", "gcPBM binding intensity (ln)": "8.79 ± 0.23"},
      {"sequence": "TTAATACTTTTTTCTGTACACACTTGATTTACTATA [CACACA_site2799]", "gcPBM binding intensity (ln)": "8.95 ± 0.44"},
      {"sequence": "ATATATCATGAACCTTGTACGTATATATATATATAT [XGTACX_site239]", "gcPBM binding intensity (ln)": "10.2 ± 0.23"},
      {"sequence": "AGTATACATATATATACACACATATATATATATATA [CACACA_site300]", "gcPBM binding intensity (ln)": "10.2 ± 0.34"},
      {"sequence": "AAATTGTGTTCATCAGCACACACAACATCATGTAAT [CACACA_site8556]", "gcPBM binding intensity (ln)": "8.51 ± 0.41"},
      {"sequence": "TATATATATATATACACACACACACCGATATATATA [CACACA_site8813]", "gcPBM binding intensity (ln)": "10.3 ± 0.41"},
      {"sequence": "TAATTGATTCTTCACCGTACTCACACATATATATAT [XGTACX_site6530]", "gcPBM binding intensity (ln)": "9.61 ± 0.14"},
      {"sequence": "AATATATGGTTCCTTGATATTAAATTCAATTTAATG [CACACA_negctrl_site71]", "gcPBM binding intensity (ln)": "8.41 ± 0.52"},
      {"sequence": "GAAGAAAAATAAAAAGTGCAAAAAAAGTAAAAATTT [GTGCAC_site9897]", "gcPBM binding intensity (ln)": "8.95 ± 0.49"},
      {"sequence": "ATTTTGATAACCGTACGTACATATATATATATATAT [XGTACX_site6605]", "gcPBM binding intensity (ln)": "10.3 ± 0.35"},
      {"sequence": "AATTATGGGGAAAAGACACACATATATATATATATA [CACACA_site2589]", "gcPBM binding intensity (ln)": "10.3 ± 0.31"},
      {"sequence": "ATACATTCTAATACGTGTACATATATATATATATAT [XGTACX_site1881]", "gcPBM binding intensity (ln)": "10.2 ± 0.28"},
      {"sequence": "AAAATAAAATTAGTTGCATGCAACTTAAACAGAAAT [TGCATGCA_site860]", "gcPBM binding intensity (ln)": "10.3 ± 0.35"},
      {"sequence": "TTCTTTTTAATTAATACACACACACCCATATATATA [CACACA_site8719]", "gcPBM binding intensity (ln)": "8.83 ± 0.42"},
      {"sequence": "ATATATTTTATTCCTATATATATATATATATATATA [GTGCAC_negctrl_site556]", "gcPBM binding intensity (ln)": "10.2 ± 0.49"},
      {"sequence": "TAACAAGGTTTATATGCATGCAAACATAACCAAAAA [TGCATGCA_site824]", "gcPBM binding intensity (ln)": "9.96 ± 0.23"},
      {"sequence": "ATATTCAATATATTATGTACACATATATGAGGATAT [XGTACX_site7019]", "gcPBM binding intensity (ln)": "8.65 ± 0.41"},
      {"sequence": "CACAAATAAATACATACACACATATATACTCATATA [CACACA_site4379]", "gcPBM binding intensity (ln)": "8.37 ± 0.49"},
      {"sequence": "TTAATATAGATATAACCACACACATACATCTAATTC [CACACA_site8519]", "gcPBM binding intensity (ln)": "8.65 ± 0.46"},
      {"sequence": "TGCTACATTTTATGTACACACATATACAGATATATA [CACACA_site4646]", "gcPBM binding intensity (ln)": "8.42 ± 0.26"},
      {"sequence": "TATTTAAAACTATACACATGCATTATATAAAGATAT [TGCATGCA_site702]", "gcPBM binding intensity (ln)": "8.79 ± 0.4"},
      {"sequence": "CACATATATACACATACACACACACCCATACACCCA [CACACA_site8505]", "gcPBM binding intensity (ln)": "8.77 ± 0.33"},
      {"sequence": "AATAAATTACTATGTACACACATAAGAGTATAAATA [CACACA_site6940]", "gcPBM binding intensity (ln)": "8.56 ± 0.32"},
      {"sequence": "ATTTAAAACAAAAGTAGTACGTCTAATAAATTCAAC [XGTACX_site4344]", "gcPBM binding intensity (ln)": "8.45 ± 0.34"},
      {"sequence": "CACAGTGATATAAAAACACACATGAATTCTAATTTC [CACACA_site6884]", "gcPBM binding intensity (ln)": "8.3 ± 0.21"},
      {"sequence": "TATATTTATAGGTACACACACACATATAAATAAATA [CACACA_site6345]", "gcPBM binding intensity (ln)": "8.65 ± 0.37"},
      {"sequence": "AAATTGGTTCATCAATGTACATGTAAAATAAATCAA [XGTACX_site4795]", "gcPBM binding intensity (ln)": "8.88 ± 0.46"},
      {"sequence": "TCCTACATATTATAGTGTACATTTTCATGTTCATAT [XGTACX_site4308]", "gcPBM binding intensity (ln)": "8.62 ± 0.39"},
      {"sequence": "AAAAAAAAAAAAAAATGTACATATAAATAAATATAT [XGTACX_site7248]", "gcPBM binding intensity (ln)": "8.51 ± 0.42"},
      {"sequence": "ATATATATATATATAAAGTGAAGTATGAGGGAAATA [XGTACX_negctrl_site497]", "gcPBM binding intensity (ln)": "10.1 ± 0.3"},
      {"sequence": "TTGTGTTATCACACGAAGGGGATAAGACATAAATGT [TGCATGCA_negctrl_site368]", "gcPBM binding intensity (ln)": "8.49 ± 0.49"},
      {"sequence": "TTTTGTGATCTTACCACCTTTCATAATATTAATAAA [GTGCAC_negctrl_site360]", "gcPBM binding intensity (ln)": "8.61 ± 0.31"},
      {"sequence": "CTTTTTTTTTTATGCACACACAATTATACATTCCTT [CACACA_site3877]", "gcPBM binding intensity (ln)": "9.08 ± 0.37"}
    ]}
  ]
}
